PubChem BioAssay
Several values for one entry are separate records, joined by “and”; a condition that tells them apart may be missing. Equal entries are not always repeated.

Assays:
[1] = tested on: Botulinum neurotoxin type F light chain protease (Clostridium botulinum); experiment: Clostridium botulinum type F light chain protease inhibitors, microsphere substrate cleavage, validation (AID 588459); details: multiplex microsphere protease substrate cleavage assay, flow cytometry; at 10 µM; hits give high values
[2] = biological target: Botulinum neurotoxin type A (Clostridium botulinum) (UniProt P0DPI0); experiment: BoNT/A light chain protease inhibitors, biochemical, multiplex microsphere flow cytometry, validation set (AID 588460); details: at 10 µM, hits give high values
[3] = biological target: Lethal factor (Bacillus anthracis) (UniProt P15917); experiment: Bacillus anthracis lethal factor inhibition, microsphere flow cytometry protease assay, validation at 10 µM (AID 588461); details: multiplex microsphere protease cleavage assay, hits give high values

Measured: inhibition

Chain of Botulinum neurotoxin type A (Clostridium botulinum) (P0DPI0 whole entry, looked up): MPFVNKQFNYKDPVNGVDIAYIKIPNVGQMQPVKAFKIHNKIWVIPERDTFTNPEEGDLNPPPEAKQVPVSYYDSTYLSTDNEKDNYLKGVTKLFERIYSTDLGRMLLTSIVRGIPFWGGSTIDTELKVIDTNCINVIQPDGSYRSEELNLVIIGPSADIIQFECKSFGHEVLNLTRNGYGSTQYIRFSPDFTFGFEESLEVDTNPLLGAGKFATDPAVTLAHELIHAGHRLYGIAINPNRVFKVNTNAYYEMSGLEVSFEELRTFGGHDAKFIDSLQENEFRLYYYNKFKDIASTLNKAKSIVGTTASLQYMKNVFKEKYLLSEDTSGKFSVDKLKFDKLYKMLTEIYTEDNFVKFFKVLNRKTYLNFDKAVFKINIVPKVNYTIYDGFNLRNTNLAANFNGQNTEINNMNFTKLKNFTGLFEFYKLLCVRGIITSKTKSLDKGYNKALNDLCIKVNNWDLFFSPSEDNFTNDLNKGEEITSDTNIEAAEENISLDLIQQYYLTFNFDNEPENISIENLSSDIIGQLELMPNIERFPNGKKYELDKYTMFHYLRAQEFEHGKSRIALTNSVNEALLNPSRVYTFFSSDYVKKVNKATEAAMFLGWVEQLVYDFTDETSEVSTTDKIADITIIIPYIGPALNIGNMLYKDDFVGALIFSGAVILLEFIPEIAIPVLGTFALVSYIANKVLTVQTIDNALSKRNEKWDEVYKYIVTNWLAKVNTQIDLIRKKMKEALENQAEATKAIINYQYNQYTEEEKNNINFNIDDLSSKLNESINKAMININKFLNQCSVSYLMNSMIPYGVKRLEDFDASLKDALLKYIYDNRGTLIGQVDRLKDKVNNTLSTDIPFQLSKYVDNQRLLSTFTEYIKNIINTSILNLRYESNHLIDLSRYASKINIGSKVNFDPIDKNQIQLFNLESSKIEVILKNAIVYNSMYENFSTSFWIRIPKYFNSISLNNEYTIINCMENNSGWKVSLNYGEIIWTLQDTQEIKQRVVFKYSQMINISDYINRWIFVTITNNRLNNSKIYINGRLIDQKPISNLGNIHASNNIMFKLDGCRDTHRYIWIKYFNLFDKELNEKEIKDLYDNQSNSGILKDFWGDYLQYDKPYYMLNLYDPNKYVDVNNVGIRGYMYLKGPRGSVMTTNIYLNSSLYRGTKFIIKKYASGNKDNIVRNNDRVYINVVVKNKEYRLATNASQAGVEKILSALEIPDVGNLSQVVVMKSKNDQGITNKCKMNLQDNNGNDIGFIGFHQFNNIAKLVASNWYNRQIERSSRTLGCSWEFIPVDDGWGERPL
Chain of Lethal factor (Bacillus anthracis) (P15917 whole entry, looked up): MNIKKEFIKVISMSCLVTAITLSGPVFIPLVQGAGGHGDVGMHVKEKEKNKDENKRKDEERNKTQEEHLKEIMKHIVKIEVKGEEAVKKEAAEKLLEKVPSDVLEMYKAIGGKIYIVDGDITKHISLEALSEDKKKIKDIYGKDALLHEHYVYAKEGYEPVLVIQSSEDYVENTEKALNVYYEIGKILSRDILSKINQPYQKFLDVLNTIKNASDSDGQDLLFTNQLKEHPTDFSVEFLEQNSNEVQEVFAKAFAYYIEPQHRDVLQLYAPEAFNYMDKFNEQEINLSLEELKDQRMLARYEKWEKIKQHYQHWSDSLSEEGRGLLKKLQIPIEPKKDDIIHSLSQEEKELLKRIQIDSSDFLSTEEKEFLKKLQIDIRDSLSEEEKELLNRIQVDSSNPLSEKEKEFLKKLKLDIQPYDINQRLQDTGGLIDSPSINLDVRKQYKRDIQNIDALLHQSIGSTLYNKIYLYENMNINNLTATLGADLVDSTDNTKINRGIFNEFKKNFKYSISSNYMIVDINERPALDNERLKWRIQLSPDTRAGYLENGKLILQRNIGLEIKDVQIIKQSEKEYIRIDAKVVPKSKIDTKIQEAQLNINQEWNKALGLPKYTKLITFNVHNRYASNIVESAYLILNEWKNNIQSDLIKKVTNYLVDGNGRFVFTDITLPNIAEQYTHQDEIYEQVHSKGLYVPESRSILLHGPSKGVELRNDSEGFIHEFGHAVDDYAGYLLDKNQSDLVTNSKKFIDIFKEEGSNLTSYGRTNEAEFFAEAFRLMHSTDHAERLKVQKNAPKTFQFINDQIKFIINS

C=CCNc1nc2c(c(=O)n(C)c(=O)n2C)n1CC(=C)C
inactive: [1] 3.1% | [2] 0.5% | [3] -0.3%

Cc1ccc(S(=O)(=O)Nc2ccc(S(=O)(=O)Nc3cc(C)nc(C)n3)cc2)cc1
inactive: [1] -1.8% | [2] 0.6% | [3] 0.7%

CCOc1ccccc1C(=O)NCCC(=O)O
inactive: [1] 2.8% | [2] 1.9% | [3] 0.2%

NC(=O)[C@@H]1[C@@H]2C(=O)N(c3ccc(F)cc3)C(=O)[C@@H]2[C@H]2C=Cc3ccccc3N21
inactive: [1] 0.9% | [2] 1.5% | [3] -5.6%

COc1ccc(S(=O)(=O)NCc2ccco2)c2ccccc12
inactive: [1] 4.7% | [2] 0.4% | [3] 1%

CC(C)OC(=O)CC1C(=O)NCCN1C(=S)NC(=O)c1ccccc1Cl (centres undefined)
inactive: [1] -1.8% | [2] -0.4% | [3] -0.2%

C[C@H]1O[C@@H](O[C@H]2[C@@H](O)C[C@H](O[C@H]3[C@@H](O)C[C@H](O[C@H]4CC[C@@]5(C)[C@H](CC[C@@H]6[C@@H]5C[C@@H](O)[C@]5(C)[C@@H](C7=CC(=O)OC7)CC[C@]65O)C4)O[C@@H]3C)O[C@@H]2C)C[C@H](O)[C@@H]1O
inactive: [1] 2.7% | [2] -0.7% | [3] -2.8%

O=C1CCCN1CCCn1cnc2c([nH]c3ccc(F)cc32)c1=O
inactive: [1] 0% | [2] -0.3% | [3] 2.3%

NS(=O)(=O)c1cc2c(cc1Cl)NC(C1C[C@H]3C=C[C@@H]1C3)NS2(=O)=O (some centres undefined)
inactive: [1] 1.4% | [2] 1% | [3] -3.2%

CSc1ccc(/C=N/N2CCN(Cc3ccc(C)cc3C)CC2)cc1
inactive: [1] -0.3% | [2] -0.6% | [3] -0.3%

O=C(O)c1ccccc1C(=O)OCCCCOC(=O)c1ccccc1C(=O)O
inactive: [1] 5.9% | [2] -0.6% | [3] 3.5%

COc1ccc(NC(=S)N2CCN(CCN3C(=O)c4cccc5cccc(c45)C3=O)CC2)cc1
inactive: [1] 2.5% | [2] 1.6% | [3] -3.3%

Clc1cc(-c2ccc(/C=N/n3cnnc3)o2)ccc1Br
inactive: [1] -3.6% | [2] -0.3% | [3] 0.9%

COc1ccc(/C=N\NC(=O)CCc2c(C)n[nH]c2C)c(OC)c1OC
inactive: [1] -0.8% | [2] 0.3% | [3] 8.6%

CCOC(=O)N1CCc2[nH]c3ccc(C)cc3c2C1
inactive: [1] -1.2% | [2] -1.6% | [3] 1.9%

CC[C@H]1CN2CCc3cc(OC)c(OC)cc3[C@@H]2C[C@@H]1C[C@H]1NCCc2cc(OC)c(OC)cc21
inactive: [1] 3.7% | [2] 0.9% | [3] 0.6%

Cc1cccc(N(C)C(=S)Oc2ccc3ccccc3c2)c1
inactive: [1] -0.1% | [2] -0.6% | [3] -4.3%

COc1cccc(CN2CCN(C(=O)c3ccc(-c4ccccc4)cc3)CC2)c1
inactive: [1] 3.8% | [2] -0.4% | [3] -3.1%

CC(C)(C)N(Cc1ccccc1)C(=O)c1ccc(Br)o1
inactive: [1] -1.1% | [2] 0.8% | [3] 11.8%

c1ccc2c(c1)CCOC2CNCCCN1CCCCC1 (centres undefined)
inactive: [1] 0.6% | [2] 1.3% | [3] -8.4%

c1ccc(Nc2ccccn2)nc1
inactive: [1] 2.3% | [2] -2.1% | [3] -4.7%

CC(C)OC(=O)CC12CN3CN(C1)CC(CC(=O)OC(C)C)(C3)C2=O
inactive: [1] 1.8% | [2] -0.4% | [3] 6.1%

O=C(O)CCCCCN1C(=O)C(=O)/C(=C(/O)c2ccccc2)C1c1ccccc1 (centres undefined)
inactive: [1] 0.2% | [2] 0.9% | [3] -6.7%

Cc1cc(C)nc(NS(=O)(=O)c2ccc(N)cc2)n1
inactive: [1] 1.3% | [2] 2.1% | [3] 3.4%

C#CCN1C(=O)C(O)(CC(=O)c2ccc(OC)c(OC)c2)c2ccccc21 (centres undefined)
inactive: [1] 2.3% | [2] -1.3% | [3] 2%

CCN(CC)CCNC(=O)c1ccc(NC(C)=O)cc1
inactive: [1] 3.4% and 3.6% | [2] 1.2% and -1.2% | [3] -6.2% and -1.6%

Cc1nc2ccccc2c(=O)n1N
inactive: [1] 4.9% | [2] 0.7% | [3] -5.7%

CCn1c(SCC(=O)c2ccccc2)nc2ccccc2c1=O
inactive: [1] -3% | [2] -0.1% | [3] -5.1%
